# Screening data (PubChem BioAssay)
# The list is not random: actives were taken first. Their share in the collection is about 1.6%.
# PrP 5UTR inh: suppresses PrP 5' UTR mRNA reporter expression. cell-based PrP 5' UTR mRNA reporter, plate reader. inhibition, % (test concentration not listed). 340,000 compounds, 0.35% hits; in the data active = inhibition above about 52%
# SARS 3CLpro inh: SARS-CoV 3CLpro protease inhibition; P0C6X7; inhibition, % at 6 µM; 290,000 compounds, 0.14% hits; recombinant SARS-CoV 3CLpro, quenched FRET peptide cleavage; in the data active = inhibition above about 12%
# PrPC surface inh: inhibitors of human cell surface prion protein PrPC. AID 720596. TR-FRET read-out. inhibition, % at 13.8 µM. 370,000 compounds, 0.43% hits; in the data active = inhibition above about 24%
# BH1578 lux ind: induces V. cholerae light production without autoinducers; AID 588436; activation, % at 18.7 µM; V. cholerae BH1578 lux reporter, luminescence, 6 h; 350,000 compounds, 0.16% hits; in the data active = activation mostly above about 9.7%, no sharp cut-off
# SSB-PriA inh: K. pneumoniae PriA-SSBct interaction inhibition; AlphaScreen SSBct-PriA binding, biotinylated peptide; inhibition, % at 33 µM; 430,000 compounds, 0.6% hits; AID 1272365; in the data active = inhibition mostly above about 37%, no sharp cut-off; inactive = mostly below about 20%
# PfHsp40 yeast: compounds rescuing yeast from Plasmodium falciparum HSP40 toxicity. S. cerevisiae expressing PfHsp40, growth rescue, ATP luminescence. growth rescue, % at 12.5 µM. 340,000 compounds, 0.68% hits; in the data active = growth rescue above about 28%, passing the limit was not always enough;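 note: yeast W303a lacking pdr1 and pdr3 grown in galactose medium; growth measured after three days at 30 °C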
# Hits are given with their value; n = inactive; x = not tested or not shown; + = active, no number; ! = repeats disagree.
SMILES,PrP 5UTR inh,SARS 3CLpro inh,PrPC surface inh,BH1578 lux ind,SSB-PriA inh,PfHsp40 yeast
O=C(Nc1nnc(C2CCCO2)o1)C1COc2ccccc2O1 (configuration not stated),x,x,x,x,75,x
O=C(NCCCS(=O)(=O)N1CCN(c2ccccn2)CC1)c1cnccn1,x,x,x,x,n,x
COc1ccccc1NC(c1cccnc1)c1ccc2cccnc2c1O (configuration not stated),n,n,n,n,n,n
COc1ccc(C2SCCN2S(=O)(=O)c2ccc3ccccc3c2)cc1Br (configuration not stated),x,x,x,x,n,x
NC(=O)c1cc(-c2ccccc2)sc1NC(=O)Cc1ccc(S(=O)(=O)N2CCOCC2)s1,n,19,n,n,n,n
Cc1ccc(/C=C(/C#N)C(=O)Nc2ncc(Cc3cc(Cl)ccc3Cl)s2)o1,x,x,x,x,n,x
O=C(c1ccc(F)cc1Cl)N1CCC(Cn2cccn2)CC1,x,x,x,x,37,x
Oc1ccc(CCNc2ncnc3ccc(Cl)cc23)cc1,n,n,36,n,n,n
Cc1noc(C2CCCN2C(=O)NCCCc2ccccc2)n1 (configuration not stated),x,x,x,x,54.0,x
Cc1ccc(S(=O)(=O)NC2CC3CCC2C3)cc1 (configuration not stated),x,x,n,n,n,x
CN(CCO)c1ncnc2nc[nH]c12,n,n,n,n,104.2,n
c1ccc(CNc2nc3ccccc3n3cnnc23)cc1,n,n,n,n,104.2,n
CS(=O)(=O)c1ccc(CCC(=O)N2CCC(c3ccc4c(c3)OCO4)C2)cc1 (configuration not stated),x,x,x,x,n,x
Oc1cc(Nc2cccnc2)cc2cccnc12,n,x,n,n,89.1,n
CCOC(=O)c1c(C)[nH]c(C2=NNC(=Nc3ccccc3OC)SC2)c1C,n,n,n,n,54,n
Cc1ccc(S(=O)(=O)NCCCCCC(=O)NC(C)(C)CO)cc1,n,n,n,n,n,51
Oc1cc(Nc2ccncc2)cc2cccnc12,n,x,n,n,103.9,n
Cc1cc(C(=O)NCCn2nc(-c3ccsc3)cc2C2CC2)no1,x,x,x,x,n,x
O=[N+]([O-])c1cccc(-c2csc(=Nc3ccccc3)n2N2CCOCC2)c1,x,x,x,x,64,x
C=CC(=O)N1c2ccccc2Sc2ccc(NC(=O)OCC)cc21,n,n,n,n,n,n
CN1CCN(NC(=O)c2cc(-c3ccc(Br)s3)nc3ccccc23)CC1,n,n,n,n,n,n
O=S(=O)(c1cccc(C(F)(F)F)c1)N1CCC(CO)(CCCc2ccccc2)CC1,n,n,n,n,n,55.5
COc1ccc(Cl)cc1C(=O)NN=C1CCCC1,n,x,n,n,n,81.5
Cc1cccc(NCc2ccc(O)c3ncccc23)c1,n,n,n,n,47,n
CC(Oc1ccc(C#N)cc1)C(=O)Nc1nc(-c2ccccn2)cs1 (configuration not stated),x,x,x,x,109.0,x
SMILES,PrP 5UTR inh,SARS 3CLpro inh,PrPC surface inh,BH1578 lux ind,SSB-PriA inh,PfHsp40 yeast
CCn1c(O)c(C=Nc2ccc(N3CCOCC3)cc2)c(=O)n(CC)c1=S,n,n,n,n,n,n
COc1cc(/C=C/c2nc(N)nc(-c3ccccc3O)n2)cc(OC)c1OC,n,n,n,n,n,n
COc1ccc(NC(=O)CSc2ccc(NC(=O)c3cccc(F)c3)nn2)c(OC)c1,x,x,x,x,n,x
COc1ccc(-c2nnc3ccc(SCC(=O)Nc4nccs4)nn23)cc1OC,n,n,n,n,n,n
O=[N+]([O-])c1cc2c(cc1C=Nn1c(-c3ccccc3)n[nH]c1=S)OCO2,x,x,x,x,n,x
COc1ccc(-c2csc(CN3CCN(C(=O)c4ccc(Br)o4)CC3)n2)cc1,x,x,x,x,44.0,x
COc1cccc(-c2sc3ccc(OC)cc3c2-c2ccc(OCCN3CCCC3)cc2)c1,n,x,x,n,n,40
O=C(Cn1cnc2c(nnn2Cc2ccccc2)c1=O)Nc1ccccc1C(F)(F)F,x,x,x,x,n,x
O=C(Nc1nc(-c2ccccn2)cs1)c1cc(-c2ccco2)[nH]n1,x,x,x,x,66,x
Oc1ccccc1C(Nc1nccs1)c1ccc2cccnc2c1O (configuration not stated),n,n,n,n,66.5,n
Cc1ccc(CNC(=O)CSc2c3c(nc4cc(Cl)ccc24)CCCC3)o1,n,n,n,25.8,n,n
CONC(=O)C1CCCN(Cc2nc(-c3cccs3)no2)C1 (configuration not stated),x,x,x,x,n,x
O=S(=O)(NCC1(c2cccs2)CCOCC1)c1ccccc1OC(F)(F)F,x,x,x,x,n,x
Cc1csc(NC(=O)C(C)Oc2ccc(Cl)cc2C)n1 (configuration not stated),n,x,n,n,n,60.4
O=[N+]([O-])c1cc(S(=O)(=O)NC2=NCCCCC2)ccc1NCC1CCCCC1,n,n,n,n,40.8,n
COC(=O)c1ccc(C(=O)Nc2nnc(-c3ccc4c(c3)CCCC4)o2)cc1,x,x,x,x,38,x
COc1ccc(-c2cc(CCCC(=O)N3CCN(c4ccc(OC)cc4)CC3)no2)cc1,n,n,n,n,n,n
Oc1ccc(CNc2ccc(F)cc2)c2cccnc12,n,n,n,n,78,n
O=C(NCc1ccnc(-c2cccs2)c1)c1c(F)cccc1F,x,x,x,x,n,x
CN(C)S(=O)(=O)c1ccc(C(=O)Nc2nnc(-c3ccc4c(c3)CCCC4)o2)cc1,n,n,n,n,n,n
COc1ccc(CC(=O)NCCc2nc(C3CC3)cc(C(F)(F)F)n2)cc1OC,x,x,x,x,n,x
O=C(O)c1cc(-c2c[nH]c3ccccc23)nc2ccc3ccccc3c12,n,n,n,n,n,n
O=C(N/N=C/c1cccc2cccnc12)c1ccncc1,x,x,x,x,+,x
c1ccc(-c2csc(Nc3ccccn3)n2)cc1,n,n,n,n,n,n
CCC(CO)Oc1cc(NCc2ccc(C)c(C)c2)c2ncn(C(C)C)c2c1 (configuration not stated),n,x,n,n,n,n
SMILES,PrP 5UTR inh,SARS 3CLpro inh,PrPC surface inh,BH1578 lux ind,SSB-PriA inh,PfHsp40 yeast
CN(C)CCN(C(=O)c1ccc2ccccc2c1)c1nc2c(F)cc(F)cc2s1,n,n,n,n,37!,n
COc1ccc(-c2ccc(=O)[nH]n2)cc1,n,n,x,n,n,n
CC(C)NC(=O)COc1ccc(S(=O)(=O)N2CCCC2)cc1,n,n,n,n,n,n
COc1ccc(C(C)NC(=O)CCc2ccccc2)cc1 (configuration not stated),n,n,n,n,n,n
COc1ccc(C#Cc2c(-c3ccccc3)n(-c3ccccc3)c3ccc(CO)cc23)cc1,n,x,n,n,n,65
COc1cccc([C@H](C2Sc3nc(C)nn3C2=O)N2CCN(c3cccc(Cl)c3)CC2)c1 (some centres not stated),x,x,x,x,n,x
CCSc1ccc(Cc2nnc(NC(=O)c3cccs3)o2)cc1,x,x,x,x,n,x
O=C(NCC1(c2cccs2)CCCC1)C1(c2ccccc2)CCOCC1,x,x,x,x,n,x
O=[N+]([O-])c1ccc(Sc2cccc3cccnc23)c([N+](=O)[O-])c1,n,n,n,n,86.9,n
Nc1nc2sc3c(c2c(=O)s1)CCCC3,n,n,n,n,n,290
O=C(O)/C(=C\c1ccc2ccccc2c1)c1cccc2ccccc12,n,x,n,n,n,117.4
